# Screens deposited in PubChem by several laboratories.
# CYP2C19 act = activators of human cytochrome P450 2C19 | P33261 | recombinant CYP2C19, luciferin-H EGE luminescence; hits give high values; 0 = fully inhibited enzyme, 1 = untreated enzyme | activation factor at 5 µM | 96,000 tested, under 10 active | AID 1025;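 active = activation factor of at least 2 at 5 µM in the primary screen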
# Target sequence (P33261 whole entry, looked up): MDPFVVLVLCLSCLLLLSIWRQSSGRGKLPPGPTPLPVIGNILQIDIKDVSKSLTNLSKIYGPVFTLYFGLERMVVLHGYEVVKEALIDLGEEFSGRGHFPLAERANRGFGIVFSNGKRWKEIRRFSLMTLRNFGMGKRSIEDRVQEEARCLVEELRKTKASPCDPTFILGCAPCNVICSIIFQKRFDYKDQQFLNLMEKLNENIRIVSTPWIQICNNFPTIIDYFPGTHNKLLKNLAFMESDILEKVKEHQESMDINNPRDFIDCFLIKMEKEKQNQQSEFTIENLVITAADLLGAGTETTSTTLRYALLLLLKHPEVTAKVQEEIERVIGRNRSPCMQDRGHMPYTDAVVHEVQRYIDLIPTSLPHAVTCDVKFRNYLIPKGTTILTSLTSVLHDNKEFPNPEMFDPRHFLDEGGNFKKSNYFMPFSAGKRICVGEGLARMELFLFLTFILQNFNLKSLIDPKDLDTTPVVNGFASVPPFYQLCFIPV
# MRP reversal = compounds reversing MRP-mediated drug resistance | H69AR cells + 2 uM doxorubicin, CellTiter-Glo, 72 h | differential viability (reversal), % at 10 µM | 85,000 tested, 0.04% active;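 active = viability drop by adding the cancer drug above about 55%, with treated viability meeting a 40% cutoff, limit read from the data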;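 also: larger differential means the compound sensitizes cells more to doxorubicin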
# CYP2C19 inhib = blocks human cytochrome P450 2C19. P33261. CYP2C19 Supersomes, luciferin-H EGE luminescence, 30 min. inhibition, % at 5 µM. 96,000 tested, 21% active;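 active = CYP2C19 inhibition above a set limit at 5 µM in the primary screen, cut at about 50% in these data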
# CYP2C9 activ = activators of human CYP2C9; P11712; recombinant CYP2C9, luciferin-H conversion, luminescence; hits give high values; factor 1 = untreated enzyme, 0 = blocked; activation factor at 5 µM; 96,000 tested, 1.4% active; AID 1024;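 active = activation factor of 2 or more for CYP2C9 at a 5 µM dose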
# MRP-1 activ = activates MRP-1. H69AR cells + doxorubicin, viability rescue, CellTiter-Glo. 140,000 tested, 0.61% active. AID 799. viability increase, % at 10 µM;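 active = viability gain under doxorubicin at or above a set limit, the compound median plus 3 SD, cut at about 4.7% in these data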;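 also: MRP-1 overexpressing cells given doxorubicin 25 µM after compound pretreatment; 18-22 h compound pretreatment then 72 h with doxorubicin before readout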
# CYP2C9 inh = blocks human cytochrome P450 2C9 | P11712 | AID 777 | inhibition, % at 5 µM | 96,000 tested, 20% active | CYP2C9 Supersomes, luciferin-H conversion, luminescence;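 active = blocking of liver enzyme CYP2C9 beyond about 50% at 5 µM, limit read from the data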
# A number is an active result; i = inactive; nt = no result given. In the library only some 21% were active in any assay of this set; here they are far more common.
SMILES,CYP2C19 act,MRP reversal,CYP2C19 inhib,CYP2C9 activ,MRP-1 activ,CYP2C9 inh
O=C(CN1C(=O)c2ccccc2C1=O)Nc1ccccc1C(=O)NC1CCCCC1,i,i,i,i,i,65
COc1ccc(NS(=O)(=O)c2cc(NC(=O)CNC(=O)c3cccc(OC)c3)ccc2C)cc1,nt,nt,nt,nt,i,nt
N#CC1=C(N)SC(C(=O)c2ccccc2)C1c1cccs1 (centres undefined),nt,i,nt,nt,i,nt
Cc1nc2sc(C(c3cccc(F)c3)N3CCC(C)CC3)c(O)n2n1 (centres undefined),i,i,80,i,i,i
COc1ccc(C(=O)NCC(O)COc2ccc(C(C)(C)C)cc2)cc1[N+](=O)[O-] (centres undefined),nt,nt,nt,nt,i,nt
Cc1ccc2[nH]cc(CCNC(=O)c3cccnc3)c2c1,i,i,87.8,i,i,64.2
COc1ccc(OC)c(NC(=O)c2ccc(NS(C)(=O)=O)cc2)c1,i,i,i,i,i,i
CCOc1ccccc1NC(=O)CN1C(=O)COc2ccc(Cl)cc21,i,i,50,i,i,i
CCCc1cc(=O)[nH]c(SCc2cccc(C)c2)n1,i,i,i,i,i,i
COc1ccc(Cl)cc1NC(=O)CSc1nc(N2CCCCC2)nc(N2CCCCC2)n1,i,i,i,i,i,84
Cn1c(SCC(=O)NCCNC(=O)CSc2nnc(C(F)(F)F)n2C)nnc1C(F)(F)F,i,i,i,i,i,i
COc1cc(SC)ccc1C(=O)NCc1ccc(C)cc1,i,nt,90.7,i,i,i
O=C(NCCCN1CCN(c2cccc(Cl)c2)CC1)c1ccc(N2CCCC2=O)cc1,i,i,i,i,i,66
O=C(O)[C@H](CO)Nc1ncnc2sc3c(c12)CCC3,i,i,i,i,i,i
Cc1ccc(C)c(N2CCN(C(=O)COc3cc(=O)n(C)c4ccccc34)CC2)c1,i,i,i,i,i,i
CC(C)OC(=O)CSc1nnc(-c2ccc(Cl)cc2Cl)o1,i,i,i,i,i,i
COc1ccccc1C(=O)Nc1ccc(N2CCN(Cc3ccccc3)CC2)cc1,i,i,i,2.5,i,i
CC(C)CCN1C(=O)c2ccc(C(=O)NCC3CCCO3)cc2C1=O (centres undefined),i,i,79,i,i,81
CCCc1nnc(NC(=O)CCC(=O)N2CCN(C3c4ccccc4-c4ccccc43)CC2)s1,nt,nt,nt,nt,i,nt
CCOC(=O)C1CCN(C(=O)COc2ccc(Br)cc2)CC1,i,i,82.2,i,i,64.9
Cc1cc(C(=O)NCc2cccnc2)n(-c2ccccc2)n1,i,i,60,i,i,i
Cc1cc(NS(=O)(=O)c2ccc(NC(=S)NC(=O)c3ccc(Br)cc3)cc2)no1,nt,nt,nt,nt,i,nt
COC(=O)C1CCN(C(=O)COC(=O)Cc2c[nH]c3ccccc23)CC1,i,i,i,i,i,i
O=C(NCc1cccnc1)c1ccc(Cl)c(Cl)c1,i,i,75,i,i,i
O=S(=O)(Nc1ccccn1)c1cnc(Cl)c(Br)c1,nt,nt,nt,nt,i,nt
SMILES,CYP2C19 act,MRP reversal,CYP2C19 inhib,CYP2C9 activ,MRP-1 activ,CYP2C9 inh
COC(=O)c1sc2cc(C(F)(F)F)cnc2c1-c1cccnc1,i,nt,i,i,i,52
CCn1c(C(C)NC(C)=O)nc2ccccc21 (centres undefined),i,i,i,i,i,i
Cc1cc(NC(=O)CSc2nnc(-c3ccoc3C)o2)no1,i,i,i,i,i,i
CC(C)(C)NC(=O)CN(Cc1cccs1)C(=O)CCC(=O)Nc1nccs1,i,nt,i,i,i,i
Cc1cc(C)cc(N(CC(=O)Nc2ccc(-c3nc4ccc(C)cc4s3)cc2)S(C)(=O)=O)c1,nt,nt,nt,nt,i,nt
O=C(CSc1nc2cc(Cl)ccc2s1)Nc1cccc(S(=O)(=O)N2CCOCC2)c1,nt,nt,nt,nt,i,nt
Cc1cc(C)n2c(SC/C(O)=C(\C#N)c3nc4ccccc4[nH]3)nnc2n1,i,i,i,i,i,i
CC1=C(C(N)=O)C(c2ccccc2)n2nc(-c3cccc(C)c3)nc2N1 (centres undefined),i,i,50.3,i,i,i
O=C(COc1ncnc2sccc12)N1CCc2ccccc2C1,i,i,59,i,i,i
Nc1cccc(C(=O)Nc2ccc(N)cc2Cl)c1,i,i,i,i,i,i
COc1ccc(CCNC(=O)c2c(-c3ccccc3Cl)noc2C)cc1,i,nt,80,i,i,68
CSc1nc(-c2ccc(Cl)cc2)nn1S(=O)(=O)c1ccccc1,nt,i,nt,nt,i,nt
CCOC(=O)C(CSCc1ccccc1)NC(=O)OC(C)(C)C (centres undefined),i,nt,i,i,i,i
CC(C)OC(=O)CSc1nnc2n1C(C)(C)Cc1ccccc1-2,i,nt,i,i,181,53
CC(O)c1cc2c(cc1NC(=O)c1cnn3c1NC(c1ccco1)CC3C(F)(F)F)OCO2 (centres undefined),i,i,i,i,i,i
COc1ccc(CNC(=O)CCCOc2cc(=O)n(C)c3ccccc23)cc1,i,i,91.7,i,i,77.6
CCOC(=O)c1nnn(-c2nonc2N)c1-c1cccc2ccccc12,i,i,98.1,i,i,83.7
CCCCCCNS(=O)(=O)c1ccc(OC)c(OC)c1,i,i,85,2.3,i,i
Cc1ccc(NC2=NC(c3ccc(C)cc3)n3c(nc(C)cc3=O)N2)cc1 (centres undefined),i,nt,71.0,i,i,50.2
Cc1ccc(-c2noc(CSc3ccccc3)n2)cc1,i,i,i,i,i,i
O=C(c1nn2c(C(F)(F)F)cc(-c3cccs3)nc2c1Cl)N1CCCc2ccccc21,nt,nt,nt,nt,i,nt
COc1ccc(C)cc1NS(=O)(=O)c1cn(C)c(=O)n(C)c1=O,i,i,i,i,i,i
COc1cccc(S(=O)(=O)NCc2ccc(C(=O)NCc3ccco3)cc2)c1,i,i,i,i,i,i
O=C(CSc1ncnc2c1cnn2Cc1ccccc1)Nc1ccc2c(c1)OCCO2,i,i,57.6,i,i,54.7
O=C1Nc2ccccc2C12OCC1(CO2)COC2(OC1)C(=O)Nc1ccccc12 (centres undefined),i,i,i,i,i,i
N#Cc1c(/N=C/c2ccc(Br)s2)sc2c1CCC2,nt,i,nt,nt,i,nt
CCCOC(=O)c1ccc(NC(=O)/C=C/c2cccs2)cc1,nt,nt,nt,nt,i,nt
O=c1oc2ccccc2c(Nc2cccc(O)c2)c1[N+](=O)[O-],i,i,91.0,i,i,i
CCn1c(SCc2cccc(C)c2)nnc1-c1ccccc1,i,i,97,i,i,i
